Measured values taken from PubChem BioAssay (Tox21).
“And” between values parts separate entries of the source, which are not always exact repeats. Identical values can stand only once. Records with an inconclusive call do not appear. Unmarked numbers belong to inactive results. The source made the active and inactive calls. Calls follow the shape of the dose curve; as a rule, active = well fitted cell-killing curve with a large enough effect in the repeat runs; inconclusive = weak or mixed curves, or effect the other way; inactive = no such curve, though single readings can be large or run the other way.

Assay: qHTS assay for identifying genotoxic compounds that show differential cytotoxicity against isogenic chicken DT40 cell lines with known DNA damage response pathways - wild type cell line (AID 743012); also: nearly all actives have a fitted effect of over 60% in size
Details: DT40 wild type chicken cells viability, CellTiter-Glo, 40 h; series mostly up to 68.4 µM; activity change, negative = cytotoxicity: at the top concentration
From the text: U.S. Tox21 Program National Center for Advancing Translational Sciences [NCATS] NIH Chemical Genomics Center [NCGC] U.S. Environmental Protection Agency [EPA] National Institutes of Environmental Health Sciences [NIEHS] National Toxicology Program [NTP] U.S. Food and Drug Administration [FDA] Tox21 Assay Overview: DNA repair pathways play a critical role in cellular homeostasis by repairing DNA damage induced by endogenous processes and xenobiotics. Isogenic chicken DT40 cell lines deficient in different DNA repair pathways can be used to identify genotoxic compounds and aid in characterizing the nature of the DNA damage induced. Two DNA repair-deficient cell lines with disrupted genes, Rad54/Ku70 or Rev3, were used to screen the Tox21 10K compound library. Possible genotoxicity was based on the presence of a significant increase in cytotoxicity in one or more of the DNA repair-deficient cell lines compared to that observed in the parental DNA repair-proficient cell line. CellTiter Glo viability assay (Promega, Madison, WI) was used to measure cell viability in these cells after compound treatment. This assay includes the data from the wild type cell line.
Tox21 Assay Protocol Summary: 300 DT40 wild type cells in 5 uL/well were dispensed into white, solid-bottom 1536-well plates using a Multidrop Combi (ThermoFisher Scientific, Waltham, MA) dispenser. After the assay plates were incubated at 37 C/5% CO2 for approximately 0.5 hour, 23 nL of compounds dissolved in DMSO, positive controls or DMSO only was transferred into the assay plate by a pintool work station (Kalypsys, San Diego, CA). The assay plates were incubated at 37 C/5% CO2 for 40 hours. After 5 uL per well of CellTiter-Glo reagent was added into each well of the assay plates, the plates were incubated for 30 min at room temperature and the luminescence intensity of the plates was measured using a ViewLux (PerkinElmer, Shelton, CT) plate reader.
% is scaled to controls: 0 for no effect and ±100 for the full control effect; potency is read from the fitted curve at half-maximal effect.

| Structure (SMILES) | Potency | activity change, negative = cytotoxicity |
| --- | --- | --- |
| COc1cc([C@@H]2c3cc4c(cc3C(O[C@@H]3O[C@@H]5CO[C@@H](C)O[C@H]5[C@H](O)[C@H]3O)C3COC(=O)[C@@H]32)OCO4)cc(OC)c1OP(=O)(O)O (stereo not given in full) | 531 nM (active) and 750 nM (active) | – |
| CN(C(=O)CO)c1c(I)c(C(=O)NCC(O)CO)c(I)c(C(=O)NCC(O)CO)c1I (stereo not given) | – | 2.8% |
| CCCCCCCCCCCCCCCC(=O)OC[C@@H](O)[C@H]1OC[C@H](O)[C@H]1O | – | 0.0456% |
| COC1=C(C(=O)O)N2C(=O)[C@@H](NC(=O)[C@H](N)C3=CCC=CC3)[C@H]2SC1 | – | -4.05% |
| C[C@H]1C[C@@H]2[C@H]([C@@H](O)C[C@@]3(C)[C@H]2CC[C@]3(O)C(=O)COC(=O)CCC(=O)O)[C@@]2(C)C=CC(=O)C=C12 | – | -19.1% |
| CNc1cc(OC)c(C(=O)N[C@H]2CCN(Cc3ccccc3)[C@H]2C)cc1Cl | 5.96 µM (active) | – |
| Cc1ccc(S(=O)(=O)NC(=O)N[C@@H](C)Cc2ccccc2)cc1 | – | 5.79% |
| C[C@H](CCCC(C)(C)O)[C@H]1CC[C@H]2[C@@H]3CC=C4C[C@@H](O)CC[C@]4(C)[C@H]3CC[C@]12C | 1.68 µM (active) | – |
| CC(=O)Oc1cccc(C(=O)O)c1OC(C)=O | – | 2.79% |
| CC(C)=CCC/C(C)=C/C=C/C(C)=C/C=C/C(C)=C/C=C/C=C(C)/C=C/C=C(C)/C=C/C=C(\C)CCC=C(C)C | 29.8 µM (active) | – |
| CC(C)CN(C[C@@H](OP(=O)(O)O)[C@H](Cc1ccccc1)NC(=O)O[C@H]1CCOC1)S(=O)(=O)c1ccc(N)cc1 | – | 9.07% |
| CN[C@@H]1[C@H](O[C@H]2[C@H](O[C@H]3[C@H](O)[C@@H](O)[C@H](N=C(N)N)[C@@H](O)[C@@H]3N=C(N)N)O[C@@H](C)[C@]2(O)CO)O[C@@H](CO)[C@H](O)[C@H]1O | – | 13.9% |
| CCCCCCOc1ccc(C(=N)N(CCCC)CCCC)c2ccccc12 | 3.76 µM (active) | – |
| Cc1cccc(C)c1Nc1ncccc1C(=O)O | – | 2.12% |
| CNC(C)CCC=C(C)C (stereo not given) | 23.7 µM (active) | – |
| O=[N+]([O-])O[C@@H]1CO[C@H]2[C@@H]1OC[C@@H]2O | – | 16.4% |
| CCCCC(=O)N(Cc1ccc(-c2ccccc2-c2nn[nH]n2)cc1)[C@@H](C(=O)O)C(C)C | – | 7.69% |
| Cc1onc(-c2ccccc2)c1C(=O)N[C@@H]1C(=O)N2[C@@H]1SC(C)(C)[C@@H]2C(=O)O | – | 5.66% |
| NCCCC[C@H](N)C(=O)O | – | 9.19% |
| CNCC(O)c1ccc(OC(=O)C(C)(C)C)c(OC(=O)C(C)(C)C)c1 (stereo not given) | 12.7 µM (active) | – |

| Structure (SMILES) | Potency | activity change, negative = cytotoxicity |
| --- | --- | --- |
| CC(=O)[C@]1(O)Cc2c(O)c3c(c(O)c2[C@@H](O[C@H]2C[C@H](N)[C@H](O)[C@H](C)O2)C1)C(=O)c1c(O)cccc1C3=O | 18.8 nM (active) and 21.1 nM (active) | – |
| NC(N)=NCC1COc2ccccc2O1 (stereo not given) | – | 0.598% |
| O=S(=O)(O)Oc1ccc(C(c2ccc(OS(=O)(=O)O)cc2)c2ccccn2)cc1 | – | -3.75% |
| CC(=O)OC[C@H]1O[C@@H](O[C@H]2[C@H](O)[C@@H](OC(=O)c3ccccc3C(=O)O)[C@H](O)O[C@@H]2COC(C)=O)[C@H](O)[C@@H](OC(=O)c2ccccc2C(=O)O)[C@@H]1O | – | 3.31% |
| C[C@@](Cc1ccc(O)c(O)c1)(NN)C(=O)O | 29.8 µM (active) | – |
| C[N@+]12CCCC[C@@H]1CCC(=C(c1cccs1)c1cccs1)C2 | 5.96 µM (active) | – |
| Cc1cc(-n2c(=O)[nH]c(=O)n(C)c2=O)ccc1Oc1ccc(S(=O)(=O)C(F)(F)F)cc1 | 26.6 µM (active) | – |
| CCN(CC)CCCC(C)Nc1cc(/C=C/c2ccccc2Cl)nc2cc(Cl)ccc12 (stereo not given) | 26.6 µM (active) | – |
| O=C(O)CCC/C=C\C[C@@H]1[C@@H](/C=C/[C@@H](O)COc2cccc(Cl)c2)[C@H](O)C[C@@H]1O | – | 6.88% |
| COc1cc(/C=C/C(=O)N2CCN(CC(=O)N3CCCC3)CC2)cc(OC)c1OC | – | 24% |
| O=C1NCCN1c1ncc([N+](=O)[O-])s1 | – | 13.8% [at 31.4 µM] |
| CO[C@H]1C[C@H](O[C@H]2[C@H](C)[C@@H](O[C@@H]3O[C@H](C)C[C@H](N(C)C)[C@H]3OC(C)=O)[C@@H](C)C[C@]3(CO3)C(=O)[C@H](C)[C@@H](OC(C)=O)[C@@H](C)[C@@H](C)OC(=O)[C@@H]2C)O[C@@H](C)[C@@H]1OC(C)=O | – | 3.36% [at 31.4 µM] |
| CCCCC[C@H](O)/C=C/[C@@H]1[C@H]2C/C(=C/CCCC(=O)O)O[C@H]2C[C@H]1O | – | 0.0328% |
| CCCN(CC)C(CC)C(=O)Nc1c(C)cccc1C (stereo not given) | – | -8.74% |
| CCN(CC)CCOc1ccc2nc(N(C)C)sc2c1 | 1.19 µM (active) | – |
| NCCC(=O)[N-][C@@H](Cc1cnc[nH]1)C(=O)O.[Zn] | – | 3.78% |
| O=C(Cn1c(=O)sc2ccc(Cl)cc21)N1CCN(CCO)CC1 | – | 6.67% |
| COc1ccc(C2NC(=S)N3C(c4ccc(OC)c(OC)c4)NC(=S)N23)cc1OC (stereo not given) | 0.0067 µM (active) | – |
| CCCC1([C@H](O)C/C=C/[C@H]2[C@H](O)CC(=O)[C@@H]2CCCCCCC(=O)OC)CCC1 | 11.9 µM (active) | – |
| CCCC(=O)Nc1c(I)cc(I)c(CC(CC)C(=O)O)c1I (stereo not given) | – | 20.7% |
